± gives the standard deviation of the averaged measurements. In all, about 25,000 sequences were measured (“ln(normalized median fluorescence intensity)”: median about 10, highest 2% from about 12 on). Many of the other results were omitted from the sample, so the highest values are more common in it than they were.
system: PfAP2-G AP2 domain (GST-tagged); assay: gcPBM binding intensity (ln(normalized median fluorescence intensity)); higher = stronger DNA binding
In short: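 Plasmodium falciparum DNA-binding domains carrying a GST tag were expressed in E. coli and applied for 1 h, at about 25 μg on average, to an Agilent 4 × 180k array. The array held primer-extended double-stranded 36-bp intergenic genomic probes together with negative controls, and binding took place in 1× PBS with 1% milk, 0.2 mg/ml BSA, 0.5% salmon testes DNA and 0.03% Triton X-100. An Alexa488 anti-GST antibody detected bound protein, and the array was scanned at 488 nm. Binding intensity is taken as the highest Masliner-normalised natural-log median intensity across replicate spots of either probe orientation.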

| Sequence | gcPBM binding intensity (ln) |
| --- | --- |
| AACGTGTATTTATATTGTACACATTCATACATCAAA [XGTACX_site3644] | 11.4 ± 0.95 |
| TACACATACAGACATACACACATACACATATACACA [CACACA_site6918] | 10.2 ± 0.23 |
| AACATATACACGAACACACACACATATAAATAAATA [CACACA_site6380] | 10.3 ± 0.37 |
| CATATTAGGACAAAGTGTACATATATATATATATAT [XGTACX_site1172] | 11.4 ± 0.86 |
| CATCCACAAATATGTACACACATATATAAATATGTA [CACACA_site7407] | 11.4 ± 0.93 |
| TATTTTTTTTTTTAATGTACAAACAAATTATGTTGG [XGTACX_site2873] | 10.8 ± 0.57 |
| AAATTACCCTTGTGTACACATATATTATCTGTATTA [CACACA_site4514] | 12 ± 1.4 |
| AGTAATAATCGGCATGCATGTCAGTGGTAGTATATA [TGCATGCA_site312] | 10.3 ± 0.41 |
| CAAACCCACCAACACACACACACAAAAATGATTAAA [CACACA_site2432] | 10.2 ± 0.35 |
| TTTGAAATAAAAAGGTGTACACTCGATTAATAAATA [XGTACX_site6943] | 11.8 ± 0.98 |
| TAAAGTAAAGACATACTTATTTTCCATCCACTTCTT [CACACA_negctrl_site1288] | 10 ± 0.18 |
| AAAATAATAAAAAACTGTACGAATTAAAAATTAACA [XGTACX_site8454] | 11.1 ± 0.8 |
| ACATTAAAAAAAAAATGTACATAAATATTTTTCCTT [XGTACX_site4361] | 11.1 ± 0.59 |
| TAATATTCAATTATACGTACACATATATATATATAT [XGTACX_site4245] | 11.8 ± 1.1 |
| TATATATATATATGTACACACATATATACCTTTCAT [CACACA_site2679] | 11.4 ± 0.81 |
| TTTTTTTTTTTTGGTAGTACATAAATATTTTATGGA [XGTACX_site6851] | 12 ± 1.7 |
| AAAAAAAAAAAAATACGTACACAAAAAATTGCAAAG [XGTACX_site5663] | 11.6 ± 0.81 |
| GTACAGATGTAGTATGCATGTAATTATATATAAATT [TGCATGCA_site292] | 11.1 ± 0.47 |
| TATATATATATCAAGTGTACTTGTGTTTGTAATATT [XGTACX_site8854] | 11.4 ± 1 |
| AGATAAAAAAAGTACACACACACATATATATATATA [CACACA_site3072] | 11.6 ± 0.93 |
| GTGTAGGCAAAAAGTTGTACGCCTAAAATCTATATA [XGTACX_site8912] | 11.7 ± 1.1 |
| TACATATTTTTTATGTGTACATATTTTTTATGTGTA [XGTACX_site443] | 11.4 ± 0.76 |

| Sequence | gcPBM binding intensity (ln) |
| --- | --- |
| TAATAATAAATAAAATGTACATATGAACAAATAAGT [XGTACX_site6710] | 11.3 ± 0.61 |
| TATATATAAAGGTGTACACATATATATATATCTGTA [CACACA_site5311] | 11.7 ± 0.98 |
| TTATGATATATTTGTTGTACGCTTTTTTTATGAACT [XGTACX_site573] | 11.8 ± 1.1 |
| AAAATAATATATGTATGTACACAATTATTTATAAGT [XGTACX_site7267] | 11.5 ± 0.89 |
| AATTATATATTATCATGTACAAATATAGTAATACAA [XGTACX_site6845] | 10.7 ± 0.4 |
| TATTTAAATTAATATTGTACATATATTTATAATATA [XGTACX_site6109] | 11.1 ± 0.71 |
| TTTATATACAAAAATGCACACGAAAAGTAATATATA [CACACA_site9387] | 10.28 ± 0.049 |
| AAAAAAAAGAAAAACACACACATATATATATATAAT [CACACA_site4707] | 9.72 ± 0.042 |
| AATATATATTCATGTGTACACACAAAAAAAAATAAA [CACACA_site8690] | 11.6 ± 0.84 |
| AAATAATTAAAAAAAAGTACACATGTGACTACATAT [XGTACX_site8767] | 11.4 ± 0.71 |
| ACATCTAGGCTTATTTTATGATACATGTGAATATAT [TGCATGCA_negctrl_site325] | 9.79 ± 0.099 |
| TTTTTTTTTTCTTTTTTTTATTATATTAACGGAATT [GTGCAC_negctrl_site104] | 9.82 ± 0.17 |
| TATAAATATTATAATTGTACATATTATAAAAATTTT [XGTACX_site2719] | 11 ± 0.75 |
| TTTATTTTATTTTCATGTACAAAAGGGGAATAATAA [XGTACX_site2704] | 10.9 ± 0.71 |
| ATTTGTGTATATTAGAGTACATAAAATTAGAGGAAC [XGTACX_site1654] | 11.6 ± 0.92 |
| AAAATAATGTTTATATGTACATATATATATATATAT [XGTACX_site8815] | 11 ± 0.57 |
| TTACATGTAAAAGGTACACACATTATGTATACAAAT [CACACA_site1117] | 11.4 ± 0.88 |
| ACAAAAAAAAAAAAAATACACACACATAAAAAAAAA [TGCATGCA_negctrl_site333] | 10.1 ± 0.13 |
| AAATATAATTAATGATGTACACTTATAGATATTGAT [XGTACX_site8435] | 11.4 ± 0.68 |
| AATTATAATAATAATAGTACATAAGTATATAAATAA [XGTACX_site2400] | 11 ± 0.62 |
| CACTTTATACGTAATTGTACTTTTTCTTTTTTTTAT [XGTACX_site3175] | 11.5 ± 0.86 |
| CACAAACACCCAAACACACACACACCGACATACATA [CACACA_site4410] | 10.2 ± 0.27 |

Source: the supplement of paper PMC11417369
